Experimental data: PubChem BioAssay AID2642 (Johns Hopkins Ion Channel Center, 2010)
Screen size: about 310,000 compounds; about 3,900 (1.3%) were called active. This is one part of a sample in which actives are shown more often than they occur.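 The calls were made as follows: active = compounds whose thallium flux B-score, printed positive for inhibition, exceeds three library SD while starting fluorescence stays within three; inactive = the rest.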

These compounds were tested against Potassium voltage-gated channel subfamily KQT member 1 (Homo sapiens) (UniProt P51787) (assay: KCNQ1 potassium current blockers – cell-based, thallium flux, high-throughput, primary screen (AID 2642;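 also: channel opened by potassium depolarization with thallium stimulus after 20 min compound exposure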)). Conditions: CHO-K1 KCNQ1, FluxOR thallium flux fluorescence, at 10 µM; hits give high values.
Potassium voltage-gated channel subfamily KQT member 1 (Homo sapiens), sequence (P51787 whole entry, looked up): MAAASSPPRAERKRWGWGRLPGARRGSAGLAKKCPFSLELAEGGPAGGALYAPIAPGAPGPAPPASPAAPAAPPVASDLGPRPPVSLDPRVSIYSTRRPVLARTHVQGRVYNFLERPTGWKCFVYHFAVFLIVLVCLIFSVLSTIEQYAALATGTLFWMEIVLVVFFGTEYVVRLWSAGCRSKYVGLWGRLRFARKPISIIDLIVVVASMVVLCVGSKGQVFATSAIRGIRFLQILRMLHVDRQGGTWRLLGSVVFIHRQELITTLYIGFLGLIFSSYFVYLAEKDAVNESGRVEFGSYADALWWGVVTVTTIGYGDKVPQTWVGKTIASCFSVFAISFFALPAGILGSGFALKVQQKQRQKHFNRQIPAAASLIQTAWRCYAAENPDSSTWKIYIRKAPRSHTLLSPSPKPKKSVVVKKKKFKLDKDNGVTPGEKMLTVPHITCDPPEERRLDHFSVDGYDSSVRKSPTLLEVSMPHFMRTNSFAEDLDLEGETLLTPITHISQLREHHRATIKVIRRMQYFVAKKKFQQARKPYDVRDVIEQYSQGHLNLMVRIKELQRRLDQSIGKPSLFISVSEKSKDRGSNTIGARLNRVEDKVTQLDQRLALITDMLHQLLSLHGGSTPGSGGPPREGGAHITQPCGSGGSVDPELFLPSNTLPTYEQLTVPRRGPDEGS

Row | Structure (SMILES) | B-score
1 | Cc1cc(OCc2cc(C(=O)NCc3cc(C(C)C)no3)no2)cc(C)c1Cl | inactive
2 | COc1ccc(/C=C2\CCCC3C2=NN(C(=O)c2scnc2C)C3c2ccc(OC)cc2)cc1 (stereo not given) | 8 (active)
3 | COc1cccc(/C=N/Nc2cc(C)nc(-c3ccccc3O)n2)c1O | 7 (active)
4 | CC1(c2nnc(Cc3ccccc3)o2)CC(c2ccccc2F)=NO1 (stereo not given) | inactive
5 | O=C(O)c1cnn2c(C(F)(F)F)cc(-c3ccccc3)nc12 | inactive
6 | O=C(COC(=O)[C@H](Cc1ccccc1)NC(=O)c1cccs1)Nc1cc(F)ccc1F | 6 (active)
7 | Cc1ccc(-c2nn(-c3ccccc3)cc2CN(Cc2ccccc2)C(=O)CCC(=O)O)o1 | inactive
8 | COc1ccc(Cc2nnc(SCC(=O)Nc3ccc(C)c(C)c3)o2)cc1OC | inactive
9 | CC(=O)c1cccc(NC(=O)c2ccncc2)c1 | inactive
10 | COc1ccccc1NC(=O)C1CCN(C(=O)c2ccc(C(C)(C)C)cc2)CC1 | inactive
11 | CCOc1ccc(NC(=O)CN(C)C(=O)c2c(C)noc2C)cc1OCC | inactive
12 | CCOn1c(SC(C)C)nc2ccccc2c1=O | inactive
13 | COC(=O)c1ccc(CN2CCCC(C(=O)Nc3cccc(-n4cnnn4)c3)C2)cc1 (stereo not given) | inactive
14 | COc1ccccc1CNC(=O)C1Cc2ccccc2C(=O)O1 (stereo not given) | inactive
15 | CCc1ccc(NC(=O)N2CCc3ccccc3C2)cc1 | inactive
16 | CC12CN(NC(=O)c3ccc(Cl)cc3)C3(C#N)CC1CCC23C (stereo not given) | inactive
17 | Cc1ccccc1OCC(=O)Nc1ccc(N2CCN(C(=O)C(C)C)CC2)c(Cl)c1 | 6 (active)
18 | CC(C)N(C(=O)c1ccc(-c2ccccc2F)cc1)C(C)C | inactive
19 | CCCCCC(O)c1cccc(OCc2ccc3ccccc3n2)c1 (stereo not given) | 6 (active)
20 | COc1ccc(NC(=O)CN2C(=O)COc3ccc(S(=O)(=O)N4CCOCC4)cc32)c(OC)c1 | inactive
21 | O=C(/C=C/c1ccc(F)cc1)Nc1cccc(S(=O)(=O)Nc2cccc(C(F)(F)F)c2)c1 | inactive
22 | CCCCOc1ccc(C(=O)NN2CCN(C)CC2)cc1 | inactive
23 | CCOC(=O)N1CCN(C(=O)C2CCN(Cc3ccc(OC)cc3OC)CC2)CC1 | inactive
24 | O=C(Nc1ncc([N+](=O)[O-])s1)C1COc2ccccc2O1 (stereo not given) | inactive
25 | COc1ccc(N(C)S(=O)(=O)c2ccc3c(c2)CC(C)N3C(=O)C2CC2)c(OC)c1 (stereo not given) | inactive
26 | CC(=O)c1c(C)n(-c2ccc(C)cc2)c2ccc(O)cc12 | inactive
27 | CCC(C)[C@H](NC(=O)N1c2ccccc2NC(=O)[C@@H]1C(C)C)C(=O)N[C@@H](Cc1ccccc1)C(=O)O (stereo not given in full) | inactive

Row | Structure (SMILES) | B-score
28 | COc1ccc(CCNCC(O)Cn2ccc3ccccc32)cc1OC (stereo not given) | inactive
29 | O=C(CCN1C(=O)c2ccccc2C1=O)Nc1ccncc1 | inactive
30 | Cc1ccc(SCC(=O)NC(=O)NCc2ccco2)c(C)c1 | inactive
31 | Cc1cn(C)c(=O)n(C)c1=O | inactive
32 | CC1(C(=O)N/N=C/c2cc3c(cc2Br)OCO3)CC1(Br)Br (stereo not given) | 9 (active)
33 | O=c1c(-c2ccccc2)coc2c(CN3CCOCC3)c(O)ccc12 | inactive
34 | CCOC(=O)N1CCN(C(=O)c2cc3c(-c4ccc(Cl)cc4)nn(C)c3s2)CC1 | inactive
35 | COC(=O)c1cc(NC(=O)c2cc(C(C)(C)C)nn2Cc2cccc(C)c2)ccc1N1CCOCC1 | 6 (active)
36 | O=S(=O)(NCCSc1ccccn1)c1ccc(Cl)cc1 | inactive
37 | COC(=O)c1ccc(COC(=O)C2CCN(S(=O)(=O)c3c(Cl)cccc3Cl)CC2)o1 | inactive
38 | CSCCC(NC(=O)COc1ccccc1)C(=O)OCCOc1ccc(Br)cc1 (stereo not given) | inactive
39 | CCN1CCN(CCNC(=O)c2ccc3c(c2)NC(=O)/C(=C\c2ccc(OC)c(OC)c2)S3)CC1 | inactive
40 | COc1ccc(CCNS(=O)(=O)c2cccc([N+](=O)[O-])c2)cc1 | inactive
41 | CCN1N=C(c2ccccc2)CCC1=O | inactive
42 | CCSc1nsc(NC(=O)Nc2ccccc2OC)n1 | inactive
43 | CC(=O)N1CCCc2cc(S(=O)(=O)N3CCCC(C(=O)NCc4ccc(Cl)cc4)C3)ccc21 (stereo not given) | inactive
44 | CCOC(=O)C1CCCN(C(=O)CN(c2ccc(OC)cc2)S(=O)(=O)c2c(C)noc2C)C1 (stereo not given) | inactive
45 | CC(C(=O)NCC1CCCCC1)N(C)Cc1cccc(Cl)c1 (stereo not given) | 8 (active)
46 | COCCN1C2=C(COC(C)(C)C2)C(=S)NC1c1ccccc1 (stereo not given) | inactive
47 | Cc1csc(NC(=O)CSc2nnc(-c3cccnc3)o2)n1 | inactive
48 | COc1ccccc1C1CC(=O)n2c(nc(-c3ccccc3)c2-c2ccccc2)S1 (stereo not given) | 7 (active)
49 | Cc1ccccc1OCC(=O)Nc1ccc(S(=O)(=O)N2CCOCC2)cc1 | inactive
50 | COCCn1c(N)c(NCc2ccccc2)c(=O)[nH]c1=O | inactive
51 | CC(=O)Nc1ccc(S(=O)(=O)N(C)c2ccc(OCC(=O)OCC(=O)N3CCCCC3)cc2)cc1 | inactive
52 | CC(C)(C)NS(=O)(=O)CC12CCC(CC1=O)C2(C)C (stereo not given) | inactive
53 | CCOC(=O)C1(CCOc2ccccc2)CCN(Cc2ccc(C#CCCO)cc2)CC1 | inactive
54 | O=C(NCC(F)(F)F)Nc1nnc(C(F)(F)F)s1 | 6 (active)

Row | Structure (SMILES) | B-score
55 | COc1ccc(C2CC(c3cccs3)=NN2c2ccccc2)cc1 (stereo not given) | inactive
56 | Cc1ccc2nc(Nc3ccccc3)cc(C)c2c1 | inactive
57 | COc1ccc2c(c1)CCc1cn3ncc(C#N)c3nc1-2 | inactive
58 | COc1ccccc1N1CCN(C(=O)c2ccc(NC3=NC4CS(=O)(=O)CC4S3)cc2)CC1 (stereo not given) | inactive
59 | c1ccc2c(c1)C(=NC1CCCCC1)NC2=NC1CCCCC1 | 6 (active)
60 | Cc1cccc(NC(=S)NCc2ccc3[nH]c4c(c3c2)CCCC4)c1 | 6 (active)
61 | CCC1=Nc2cc(C(=O)NCCN3CCCC3)ccc2Sc2ccc(C)cc21 | inactive
62 | CCCOc1ccc(C(=O)CCC(=O)OC(C)C(=O)Nc2ccc(NC(C)=O)cc2)cc1 (stereo not given) | inactive
63 | COc1ccc(C(=O)Nc2sc(C)c(C)c2CN2CCOCC2)cc1 | inactive
64 | N#Cc1ccc(C(=O)Nc2nc(-c3cccs3)c(C(=O)C(F)(F)F)s2)cc1 | inactive
65 | Cc1cc(C)cc(NC(=O)NC2CCCCCCC2)c1 | 7 (active)
66 | COc1ccc(NC(=O)c2cnc(NS(=O)(=O)c3ccccc3)nc2)cc1 | inactive
67 | FC(F)(F)c1cccc(NC(=S)Nc2cccc(Cl)c2)c1 | 18 (active)
68 | CCOc1ccc2nc(NC(=O)c3cc([N+](=O)[O-])ccc3N3CCOCC3)sc2c1 | inactive
69 | COc1ccc(S(=O)(=O)NCCCc2ccccc2)cc1 | inactive
70 | CC(C)CCNC(=O)Cn1c(=O)oc2cc(S(=O)(=O)N3CC(C)CC(C)C3)ccc21 (stereo not given) | inactive
71 | Cc1c(C(=O)OC(C)C)sc(NC(=O)c2cccnc2)c1C#N | 9 (active)
72 | O=C1CCN(Cc2ccccc2)CCN1[C@H](CSc1ccccc1)c1ccccc1 | inactive
73 | CSc1nsc(NC(=O)Nc2ccccc2)n1 | inactive
74 | O=C(Nc1ccc(F)cc1)c1cccnc1N1CCOCC1 | 10 (active)
75 | CC(C)CN(Cc1c(O)ccc2c(=O)c(-c3ccccc3)coc12)CC(C)C | inactive
76 | Nc1nnnn1/N=C/c1cc([N+](=O)[O-])ccc1O | inactive
77 | CCCCSCCCNC(=O)C1CCC(CNS(=O)(=O)c2ccc(NC(C)=O)cc2)CC1 (stereo not given) | inactive
78 | CCc1nnc(NC(=O)CSc2nnc(COc3ccc(C#N)cc3)n2-c2ccccc2)s1 | inactive
79 | Cc1c(OC(C)C(=O)N[C@@H](Cc2ccccc2)C(=O)O)ccc2c3c(c(=O)oc12)CCCC3 (stereo not given in full) | inactive
80 | COC(=O)c1cccc(N(C(=O)CNC(=O)c2cccs2)C(C(=O)NCC2CCCO2)c2ccc(OC)c(OC)c2)c1 (stereo not given) | inactive
81 | Cc1nc(Nc2ccc3c(c2)OCCO3)c2nnn(Cc3ccccc3Cl)c2n1 | 7 (active)

Row | Structure (SMILES) | B-score
82 | CCOC(=O)c1ccc(NC(=O)c2cccnc2)cc1 | inactive
83 | NC(=O)c1ccc(NC(=O)COC(=O)C(Cc2ccccc2)NC(=O)c2ccccc2)cc1 (stereo not given) | 6 (active)
84 | CCC(=O)Nc1ccc(C(=O)Nc2ccc3c(c2)C(=O)N(CC2CCCO2)C3=O)cc1 (stereo not given) | inactive
85 | CC(=O)NCCC(=O)Nc1nc(-c2ccc3c(c2)OCCO3)cs1 | inactive
86 | CCOC(=O)c1sc(=NC(=O)c2ccc(Br)cc2)n(C)c1C | inactive
87 | CCc1noc(C)c1C(=O)Nc1nc2ccc(OC)cc2s1 | inactive
88 | O=c1ccc2cc(S(=O)(=O)Nc3ccccc3F)ccc2o1 | inactive
89 | COc1cccc(N(CC(=O)Nc2cccc(N(C)S(C)(=O)=O)c2)S(C)(=O)=O)c1 | inactive
90 | S=C(NCCc1ccccc1)Nc1ccccc1 | inactive
91 | CC(C)=CCc1c(O)c(CC=C(C)C)c2occ(-c3ccc(O)cc3)c(=O)c2c1O | 11 (active)
92 | COC(=O)c1cc(NC(=O)c2cccnc2)ccc1N1CCOCC1 | inactive
93 | O=C(Nc1ccncc1)Nc1ccc(F)cc1 | inactive
94 | Cc1ccccc1OCC(=O)Nc1ccc2c(c1)ncn2C | inactive
95 | Cc1cc(O)ccc1NC1=CC(=O)CC(C)(C)C1 | inactive
96 | COCCN1C(=O)C(=O)/C(=C(/O)c2ccc(S(=O)(=O)N3CCOCC3)cc2)C1c1ccc(O)c(OC)c1 (stereo not given) | inactive
97 | O=C(CCCN1C(=O)/C(=C\c2ccccc2)SC1=S)Nc1ccccc1O | inactive
98 | CCCOc1ccc(C(=O)C(CCC(CNCC)C(=O)c2ccc(OCCC)cc2)CNCC)cc1 (stereo not given) | 6 (active)
99 | COc1ccc(CNC(=O)/C(C#N)=C/c2cccc(OC)c2OC)cc1 | inactive
100 | CCOC(=O)c1c(NC(=O)CCCN2CCOCC2)sc2c1CC(C)(C)OC2 | inactive
101 | S=C(NCc1ccco1)Nc1ccc2c(c1)OCCO2 | inactive
102 | N#C/C(=C/c1ccc(N2CCOCC2)o1)C(=O)N1CCOCC1 | inactive
103 | COc1ccc(C)cc1NC(=O)C(Sc1ccccc1)c1ccccc1 (stereo not given) | 6 (active)
104 | CC(=O)N/N=C/c1cc2c(cc1[N+](=O)[O-])OCO2 | inactive
105 | O=C(Nn1c(-c2ccccc2)nc2ccccc2c1=O)c1ccc([N+](=O)[O-])cc1 | inactive
